Compounds with a hit are over-represented: about 3.2% of the library has one in this group of screens.
MEKK2wt PB1 HTS = raises or lowers MEK5 binding to wildtype human MEKK2 PB1 domain | AID 1531 | Q9Y2U5 | 290,000 compounds, 1.1% hits | binding response (% of control), % at 10 µM | bead flow cytometry, Alexa488-MEK5 binding to MEKK2 WT; actives lie on both sides; in the data active means binding response below about 67% or above about 130%
CendR NRP1 mod = modulators of CendR peptide binding to human neuropilin-1; inhibition, % at 25 µM; 360,000 compounds, 0.85% hits; AID 602438; O14786; FAM-RPARPAR peptide binding to NRP-1, fluorescence polarization;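 active means inhibition or corrected inhibition above about 18%, plus a signal ratio from 0.5 to 1.5, limit read from the data, passing the limit was not always enough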
MEKK3 PB1 HTS = raises or lowers MEK5 binding to the human MEKK3 PB1 domain | binding response (% of control), % at 10 µM | bead-based flow cytometry, Alexa488-MEK5 binding to MEKK3; actives lie on both sides; 0 = blocked by unlabeled MEK5, 100 = vehicle | 290,000 compounds, 1.4% hits | AID 1529;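 active means binding response more than 3 SD above or below the average of its plate-row segment, actives on both sides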;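 further: Alexa488 bead fluorescence after subtracting the streptavidin-only scavenger bead signal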
Target sequence (Q99759 whole entry, looked up, the tested form may be a part): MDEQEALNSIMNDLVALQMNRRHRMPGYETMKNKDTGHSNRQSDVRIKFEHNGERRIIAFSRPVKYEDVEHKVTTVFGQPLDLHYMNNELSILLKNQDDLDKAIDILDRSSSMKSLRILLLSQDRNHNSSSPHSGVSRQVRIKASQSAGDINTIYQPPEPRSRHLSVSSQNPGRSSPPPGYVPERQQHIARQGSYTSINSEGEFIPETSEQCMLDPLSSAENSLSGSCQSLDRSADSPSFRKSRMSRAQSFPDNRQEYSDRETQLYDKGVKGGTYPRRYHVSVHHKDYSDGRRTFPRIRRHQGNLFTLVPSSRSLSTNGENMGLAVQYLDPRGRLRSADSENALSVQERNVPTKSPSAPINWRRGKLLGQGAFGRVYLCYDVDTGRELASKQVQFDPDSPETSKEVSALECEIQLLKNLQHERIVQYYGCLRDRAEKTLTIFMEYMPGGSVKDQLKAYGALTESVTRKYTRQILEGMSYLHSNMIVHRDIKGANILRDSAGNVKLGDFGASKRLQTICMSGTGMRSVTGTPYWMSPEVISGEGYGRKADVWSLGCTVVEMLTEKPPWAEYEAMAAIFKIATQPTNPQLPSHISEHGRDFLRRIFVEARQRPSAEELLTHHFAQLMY
SKN-1 inh = C. elegans SKN-1 inhibition | C. elegans VP596 Pgst-4::GFP/RFP ratio, acrylamide-induced, 24 h | inhibition, % at 21.8 µM | 360,000 compounds, 0.49% hits | AID 624304;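 active means interference check ratio from 0.5 to 1.5 plus GFP to RFP signal ratio inhibition reaching or exceeding a fixed threshold, cut at about 30% in these data, passing the limit was not always enough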
MEKK2mut PB1 HTS = signal of MEK5 binding to mutant human MEKK2 PB1 domain; bead flow cytometry, Alexa488-MEK5 binding to MEKK2 mutant; percent response, % at 10 µM; 290,000 compounds, 0.35% hits; in the data active means percent response above about 24%, passing the limit was not always enough
MEKK2wt confirm = raises or lowers MEK5 binding to wildtype human MEKK2, retest; bead flow cytometry, Alexa488-MEK5 binding to MEKK2 WT; actives lie on both sides; 5,900 compounds, 2.4% hits; AID 1892; binding response (% of control), % at 10 µM; shares compounds with MEKK3 PB1 HTS; in the data active means binding response below about 16% or above about 210%; inactive means in between
MEKK2mut confirm = signal of MEK5 binding to mutant human MEKK2, retest; 5,900 compounds, 2% hits; AID 1893; bead flow cytometry, Alexa488-MEK5 binding to MEKK2 mutant; percent response, % at 10 µM; shares compounds with MEKK3 PB1 HTS; in the data active means percent response mostly above about 71%, no sharp cut-off; inactive means mostly below about 38%;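 further: higher means compound restores mutant binding toward wildtype level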
MEKK3-MEK5 inh = confirmation of inhibitors of MEK5 binding to human MEKK3; binding response (% of control), % at 10 µM; AID 1894; 5,900 compounds, 1.8% hits; shares compounds with MEKK3 PB1 HTS; bead flow cytometry, Alexa488-MEK5 binding to MEKK3; active compounds read low;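 active means binding response below 72% of control, or above a set upper limit, though filed actives all read lower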;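 further: 100% = DMSO only wells and 0% = binding blocked by excess unlabeled MEK5; lower values mean stronger disruption of MEK5 binding to MEKK3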
* marks the source's active call; other numbers are inactive results; ? = inconclusive; / = not tested or not shown; ! = not confirmed by another sample; [ ] = another dose, or the depositor's remark.

SMILES	MEKK2wt PB1 HTS	CendR NRP1 mod	MEKK3 PB1 HTS	SKN-1 inh	MEKK2mut PB1 HTS	MEKK2wt confirm	MEKK2mut confirm	MEKK3-MEK5 inh
CCCNCc1cc(Br)ccc1OCC(=O)NCCc1ccccc1	101	-4	111	2	-1	/	/	/
O=C(CN1CCN(c2ccccc2)CC1)Nc1ccc(Oc2ccccc2)cc1	1.0*[inhibitor]	10	2.0*[inhibitor]	3	-15	114	5	108
C/C(=N\NC(=S)Nc1cccc(C)c1)c1ccco1	9.0*[inhibitor]	8	7.0*[inhibitor]	-8	-18	106	5	105
CN1CCN(CC(=O)N2c3ccccc3C(C)(c3ccc(Cl)cc3)CC2(C)C)CC1 (stereo not drawn)	112	8	105	-1	27*	111	-1	100
O=C(OCCNc1nc(-c2ccccc2)nc2ccccc12)c1cccnc1	99	6	92	2	-1	/	/	/
N#CCCN1CCN(C(=O)c2c(N)no[n+]2[O-])CC1	112	-2	128*	-2	0	99	-5	102
CC(C)(C)C(=O)CSc1ccc(S(=O)(=O)N2CCN(Cc3ccccc3)CC2)cn1	/	10	/	-14	/	/	/	/
O=C(Cc1ccc([N+](=O)[O-])cc1)N/N=C/c1ccc([N+](=O)[O-])o1	105	-8	106	-4	6	/	/	/
Cc1cc(Cl)ccc1NC(=O)CCC(=O)O	108	6	135*	11	1	103	3	99
CCN1CCC(NCCc2ccc(F)cc2)CC1	107	-8	105	14	8	/	/	/
O=C(CN1CCC(C(O)(c2ccccc2)c2ccccc2)CC1)Nc1ccccc1	97	-14	97	6	0	/	/	/
COC(=O)c1[nH]c2cc(OC)ccc2c1NC(=O)CCN1CCSCC1	125	1	124*	-14	7	98	2	100
Cc1cc(C)c(-n2c(SCc3nc4ccccc4s3)n[nH]c2=O)c(C)c1	107	0	130*	5	24	83	-16	84
Cc1ccc(C)c2[nH]c(=O)c(CN(Cc3cccs3)C(=S)NCc3ccco3)cc12	115	1	137*	-3	1	109	9	103
CN(C)CCOc1cc(Cl)cc(Cl)c1	103	-4	96	7	-10	/	/	/
COC(=O)c1c(NC(=O)/C=C/c2ccco2)sc2c1CCC2	104	-4	134*	0	2	96	-4	100
CN(C)c1ccc(-c2nnc(-c3cccs3)o2)cc1	98	16	101	8	0	/	/	/
Cc1cc(NCCCn2ccnc2)n2ncc(-c3ccc(Cl)cc3)c2n1	121	1	94	10	-1	/	/	/
Cc1cc(C(=O)c2ccc(Cl)cc2)c(NC(=O)CCl)s1	108	-4	135*	10	1	101	3	103
O=C(Nc1ccccc1)c1n[nH]c(Cn2cncn2)n1	101	-8	103	12	-2	/	/	/
O=C(NCc1ccco1)C1CCN(c2nnc(-n3cccc3)s2)CC1	101	-4	105	10	9	/	/	/
O=c1n(Cc2ccccc2)c(O)c2n1Cc1ccccc1N=C2c1ccccc1	/	18	/	11	/	/	/	/
Cc1occc1-c1nnc(SCC(=O)c2ccc(Cl)cc2)n1CC1CCCO1 (stereo not drawn)	3.0*[inhibitor]	-19	2.0*[inhibitor]	-4	-26	105	4	104
O=C(CN1CCCC1)Nc1ccc(Oc2ccc(NC(=O)CN3CCCC3)cc2)cc1	1.0*[inhibitor]	9	1.0*[inhibitor]	15	-21	128	21	106
COC/C=C/C1=CC2=CC(=O)C(C)(OC(=O)c3cnc4ccccc4n3)C(=O)C2=CN1CCN1CCOCC1 (stereo not drawn)	93	8	87	14	-8	/	/	/
SMILES	MEKK2wt PB1 HTS	CendR NRP1 mod	MEKK3 PB1 HTS	SKN-1 inh	MEKK2mut PB1 HTS	MEKK2wt confirm	MEKK2mut confirm	MEKK3-MEK5 inh
O=C(NC1CCCC1)C(c1ccc(O)cc1)N(CC1CCCO1)C(=O)C1COc2ccccc2O1 (stereo not drawn)	96	-6	99	-1	-1	/	/	/
OC1(c2ccc(Br)cc2)CCN(Cc2cccc(Br)c2)CC1	134*	7	109	13	15	130	17	107
O=C(NC1CCCCC1)NC1CCN(CC(=O)N2CCOCC2)CC1	2.0*[inhibitor]	-2	2.0*[inhibitor]	-20	-15	101	-1	103
CCCCCCCCCCn1ccc(=N)cc1	148*	-2	125	11	30	126	21	108
CCOC(=O)C(=NCCOC)NNc1cc(Cl)ccc1Cl	108	2	140*	5	0	104	-1	101
CCOC(=O)C1=C(c2ccccc2)Nc2ncnn2C1c1ccc(C(=O)O)cc1 (stereo not drawn)	?	7	?	-4	-21	/	/	/
COc1ccc(Cc2[nH]n3c(=O)cc(C)nc3c2-c2ccccc2)cc1	74	6	77	-1	-20	/	/	/
COCC(C)NCc1cccc2ccccc12 (stereo not drawn)	82	2	96	4	-13	/	/	/
CCN(CC)CCC(c1cc(OC)c(OC)c(OC)c1)c1c(OC)cc(OC)c2ccc(=O)oc12 (stereo not drawn)	109	4	90	-3	5	/	/	/
CC(C)NC(=O)c1cc(C2CCCCN2S(=O)(=O)c2cccs2)on1 (stereo not drawn)	/	7	/	9	/	/	/	/
Cc1cc(C)n2c(NCc3ccccc3)c(-c3cc4ccccc4o3)nc2n1	/	-120	/	7	/	/	/	/
COc1ccc(NC(=O)CSc2nnc3n2CCCCC3)cc1S(=O)(=O)N(C)C	/	4	/	14	/	/	/	/
Cc1cc(C)cc(OCC(=O)Nc2ccc3c(c2)C(=O)c2ccccc2C3=O)c1	104	-4	139*	6	0	95	0	97
CCCCn1cc(C(C)(C)C)c(C#N)c1NC(C)=O	52*[inhibitor]	13	46*[inhibitor]	2	-13	101	1	100
CC(=O)Oc1ccc2ccc3ccc(C(C)=O)cc3c2c1	/	7	/	17	/	/	/	/
CC1=C/C(=C(/c2ccc(O)c(C)c2)c2ccccc2S(=O)(=O)O)C=CC1=O	/	9	/	16	/	/	/	/
